# Compound activity deposited in PubChem BioAssay by National Center for Advancing Translational Sciences (NCATS).
# Vif-APOBEC3F blk: qHTS for Inhibitors of Vif-A3F Interactions: qHTS; Potency, µM (doses to about 46.1 µM), for the others: top-dose activity, negative = active; HeLa A3F-eYFP + Vif (tagged APOBEC3F with the HIV-1 protein that degrades it), YFP fluorescence increase; 390,000 tested, 0.2% active; AID 602313, 2012; note: % of control where 0% means no effect; nearly all actives have a fitted effect of over 65% in size
#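 HeLa cells stably expressing Vif plus C-terminally eYFP-tagged A3F were seeded, incubated overnight at 37 deg C, dosed with compound, incubated overnight again at 37 deg C. Yellow fluorescence (Ex 488/Em 500-530) reported blocked Vif-mediated A3F-eYFP degradation.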
# Epigenetic reg: Quantitative High-Throughput Screen for Regulators of Epigenetic Control. 280,000 tested, 0.2% active. Potency, µM (highest dose often 53.9 µM), for inactives: at the top dose GFP activation, hits mostly activators. AID 1865, 2009. murine LDR cells, GFP reporter derepression, 30 h; note: % of control where 0% means no effect; nearly all actives have a fitted effect of over 60% in size
#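 Derepression of a silenced CMV-GFP reporter in murine LDR cells is scored by enumerating GFP-positive cells with a laser-scanning microplate cytometer after 30 hours of treatment at 37 C.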
# PINK1 expr mod: A Quantitative High throughput Screen to Identify Chemical Modulators of PINK1 Expression; PINK1 immunofluorescence, high-content cytometry, 24 h; Potency, µM (highest dose often 76.6 µM), inactives show at the highest dose activation (PINK1 increase), usual class: activators; 410,000 tested, 0.2% active; active = well fitted activation curve with a large enough effect; inconclusive = small, poorly fitted or top-dose-only effect; cell line not stated here; note: % of control where 0% means no effect; nearly all actives have a fitted effect of over 65% in size
#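 Measures PINK1 amount and localization on or inside mitochondria by immunofluorescence. Stable cells get compounds at 5 concentrations for 24 hours before fixation and staining; CCCP controls included.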
# Vif-A3G inh: qHTS for Inhibitors of Vif-A3G Interactions: qHTS. Potency, µM (top dose mostly 46.1 µM), without a hit: top-dose activity, negative = active, actives largely listed as inhibitors. 410,000 tested, 0.076% active. HeLa A3G-eYFP + Vif (tagged APOBEC3G with the HIV-1 protein that degrades it), YFP fluorescence, overnight. DNA dC->dU-editing enzyme APOBEC-3G (Homo sapiens), Q9HC16. AID 602310, 2012; note: % is set by controls: 0 for no effect and ±100 for the full control effect; nearly all actives have a fitted effect of over 60% in size
# Target sequence (Q9HC16 whole entry, looked up): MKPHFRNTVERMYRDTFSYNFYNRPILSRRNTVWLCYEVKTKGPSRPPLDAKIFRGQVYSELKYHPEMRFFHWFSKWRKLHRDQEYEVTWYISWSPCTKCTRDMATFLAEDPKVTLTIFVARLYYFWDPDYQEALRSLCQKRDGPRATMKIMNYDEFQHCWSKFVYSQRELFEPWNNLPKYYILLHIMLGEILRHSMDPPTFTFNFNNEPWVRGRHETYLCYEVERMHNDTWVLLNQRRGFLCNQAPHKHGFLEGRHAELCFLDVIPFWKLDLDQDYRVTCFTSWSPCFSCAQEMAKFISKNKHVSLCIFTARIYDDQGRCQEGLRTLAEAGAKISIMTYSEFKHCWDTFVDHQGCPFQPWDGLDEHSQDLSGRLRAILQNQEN
#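 HeLa cells stably expressing Vif and C-terminally eYFP-tagged A3G, seeded overnight at 37 deg C, then exposed to compound by pintool overnight at 37 deg C. Rise in yellow fluorescence (Ex 488/Em 500-530, Acumen) marks blocked Vif-driven A3G degradation.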
# Numbers without * were called inactive; ? = inconclusive; · = no result shown; ! = a repeat was not active; [ ] = remark or other dose. An excerpt weighted towards active compounds, which were near 0.51% of everything screened. Unless noted, calls come from the whole dose curve; as a rule, active = well fitted curve in the direction sought with a large enough effect; inconclusive = small, poorly fitted or top-dose-only effect, or another doubt; inactive = no such curve, though single readings can be large; an effect the other way counts as inactive or inconclusive. Potency is the fitted concentration of half-maximal effect.
SMILES,Vif-APOBEC3F blk,Epigenetic reg,PINK1 expr mod,Vif-A3G inh
CCCCOC(=O)c1ccc(NC(=O)/C(C#N)=C/c2ccc(C)o2)cc1,-11%,10µM*,2%,1%
O=[N+]([O-])c1cc(C(F)(F)F)ccc1NCCNC(=S)Nc1ccc(Cl)cc1,-5%,-2%,13µM*,-11%
N#C/C(=N/Nc1ccc(OC(F)(F)F)cc1)C(N)=S,-13%,-1%,14µM*,5%
Cc1cc(OC(C)C)c2c(-c3ccccc3)cc(=O)oc2c1,-4%,-1%,18%,-5%
COc1ccc(Cl)cc1NC(=O)CN1CCCC1,5%,0%,-1%,-1%
Cc1ccc2nc(/C(C#N)=C/c3ccc(-c4ccc(F)cc4F)o3)[nH]c2c1,?,?,0%,11µM*
Nc1ncnc2c1ncn2[C@@H]1O[C@H](CNCc2ccc(OCC(=O)Nc3nccs3)cc2)[C@@H](O)[C@H]1O,1%,·,1%,1%
CC(=O)N1CCN(C(=O)COC(=O)c2oc3ccccc3c2C)CC1,-1%,·,0%,-9%
Cc1ccc(-c2cc(C(=O)N3N=C(C(F)F)CC3(O)C(F)F)c3ccccc3n2)cc1C (stereo not drawn),-15%,12%,10µM*,?
COc1ccc(Nc2oc(/C=C/c3cccc(OC)c3)nc2C#N)cc1,-23%,10%,?,-8%
O=C(O)c1cc(Cl)ccc1OS(=O)(=O)c1ccc(Cl)s1,-4%,·,0%,-1%
COc1ccc(NC(=O)/C(C#N)=C\c2ccc(N3CCOCC3)o2)cc1,?,16µM*,21%,15%
Cc1c(C(=O)Nc2nonc2-c2ccc(F)cc2)oc2ccc(F)cc12,-23%,·,28µM*,-8%
COc1cc(/C=C2\CC(C(C)(C)C)C/C(=C\c3cc(OC)c(OC)c(OC)c3)C2=O)cc(OC)c1OC (stereo not drawn),?,·,0%,8.9µM*
O=S(=O)(Nc1nc2ccccc2nc1N1CCc2ccccc2C1)c1ccc(Cl)cc1,-39%,-1%,16µM*,-14%
O=C(COC(=O)Cn1cnc2ccccc21)NCCCc1ccccc1,-9%,2%,1%,0%
O=C(NCC1CCCO1)c1nn2c(C(F)(F)F)cc(-c3cc(Br)cs3)nc2c1Br (stereo not drawn),10µM*,·,?,-9%
Cc1ccc(NC(=O)c2c(C)nc3sc(C(=O)Nc4ccc(F)cc4)c(N)c3c2-c2ccc(C)o2)c(C)c1,?,22µM*,0%,?
CC1(C)Cc2c(sc3c2c(=N)n(Cc2ccco2)c(=O)n3CC(=O)Nc2cccc(Cl)c2)CO1,3%,-5%,-2%,-7%
COc1ccc(-n2c(=O)c(-c3cccs3)nc3cnc(Nc4ccccc4)nc32)cc1,·,·,4.5µM*,·
Cc1ccc2nc(-c3ccccn3)c(NC3CCCC3)n2c1,7.9µM*,0%,11%,0%
CC12CC3CC(C)(C1)CC(C(=O)NC(=S)N1CCOCC1)(C3)C2,2%,1%,·,10µM*
Cc1cc(C2=NNC(=NC3CC3)SC2)c(C)n1-c1ccccc1,-2%,0%,40µM*,1%
O=C(Nc1cccc(S(=O)(=O)Nc2ccccc2Cl)c1)c1ccc(N2CCCC2)c([N+](=O)[O-])c1,2%,0%,0%,-1%
CCOC(=O)/C(=C\C=C1/Sc2cc(OCC)c(OCC)cc2N1CC)C(C)=O,-89%,5.6µM*,?,9%
SMILES,Vif-APOBEC3F blk,Epigenetic reg,PINK1 expr mod,Vif-A3G inh
CCN(CC)c1ccc(/C=C2\SC(N)=NC2=O)cc1,?,·,7%,8.9µM*
Cc1ccc2nc(-c3ccc(C)o3)c(NC3CCCC3)n2c1,·,·,0%,·
COc1cc(N2CCCC2)c(OC)cc1/C=C(/C#N)c1cccc(F)c1,?,3.2µM*,17%,5µM*
CCCS(=O)(=O)c1c(S(=O)(=O)CCC)c2c3ccccc3ccn2c1C(=O)OC,4%,-1%,0%,-2%
Cc1ccc(NC(=O)CSc2nc(-c3ccc(F)cc3)cc(C(F)(F)F)c2C#N)cc1,3%,?,1%,-1%
CC(=O)c1c(C)[nH]c(C(=O)CN2CCN(S(=O)(=O)c3ccccc3)CC2)c1C,-10%,·,4%,0%
Nn1c(SCC(=O)NCc2ccccc2)nnc1C1CC1,1%,5%,5µM*,1%
CS(=O)(=O)Nc1cccc(C2=NN(S(C)(=O)=O)C(c3ccc4c(c3)OCO4)C2)c1 (stereo not drawn),-16%,6%,2%,?
CNC(=O)c1ccc(CNC(=O)OCc2ccccc2)cc1,17%,0%,0%,-1%
N#C/C(=C/c1ccc(N2CCCCCC2)o1)c1ccc(F)cc1,28µM*,·,21%,?
COc1cccc(Oc2nc(C)nc3c2oc2ccccc23)c1,-10%,0%,0%,6%
CC1CC1c1ccc(/C=C(\C#N)C(=O)Nc2ccc(Cl)cc2)o1 (stereo not drawn),-8%,11%,10%,1%
Oc1cccc(Nc2nc(O)c(/C=C3\C=Nc4ccccc43)s2)c1,11µM*,1%,4%,4.5µM*
Cc1csc2ncc(C(=O)N3CCc4ccccc43)c(=O)n12,0%,·,1%,-5%
Fc1ccc(NC(=S)Nc2ccc(F)c(Cl)c2)cc1Cl,-3%,3%,40µM*,2%
C/C(=N\NC(=O)CCc1ccccc1)C1C(=O)c2ccccc2C1=O,?,2%,0%,-1%
Cc1cccc(C(=O)NC(=S)N2CCc3ccccc3C2)c1,8.9µM*,-1%,3%,1%
NS(=O)(=O)c1cccc(NC(=O)Cn2cnc3ccccc3c2=O)c1,-17%,-1%,11µM*,1%
Cc1ccc(SCc2c(-c3ccccc3)nn(C)c2Cl)cc1,-6%,0%,1%,0%
CN(C)S(=O)(=O)c1ccc(Cl)c(NC(=O)CSc2nc3c(cc2C#N)C(=O)CCC3)c1,-8%,25µM*,6%,1%
O=C(Nc1ccc2ccccc2c1)c1ccccc1O,1%,·,14µM*,-6%
CCSc1nnc(-c2sc3nnc(-c4ccccc4)c(-c4ccccc4)c3c2N)o1,13µM*,?,0%,3.2µM*
COC(=O)c1scc(S(=O)(=O)C(C)C)c1N/N=C(\C#N)C(=O)c1ccc(Cl)cc1,16%,0%,40µM*,0%
Cc1ccc(S(=O)(=O)Nc2ccc3c(c2)nc(C)n3C)cc1,-6%,1%,1%,-1%
CCN(CC)C(=O)c1ccc(/C=C/c2c[nH]c3ccccc23)[n+](C)c1,13µM*,?,3%,?
O=C1CN(C(=O)COc2cccc(F)c2)c2ccccc2N1,·,0%,·,·
Cc1ccc(NC(=O)CSc2n[nH]c(-c3cccnc3)n2)cc1Cl,-2%,·,-3%,-3%
